# Test results as given in the supplement of paper PMC10981050.
# “And” between values parts separate entries of the source, which are not always exact repeats. Equal entries are not always repeated. Structures can show the parent of a compound that is named as a salt.
# Assays:
# Assay in all cases: cell viability relative to vehicle control; higher = less cytotoxic
# Settings in all cases: 10 µM
# [1] = test system: K562
# Summary of the method: (§1)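 CRISPR-edited SRSF2 P95 mutant and isogenic wild-type clones of four leukaemia lines were screened against Selleck bioactive, kinase and epigenetic probe libraries, with identity-inconsistent compounds removed. Compounds were acoustically dispensed into 384-well plates at a single 10 µM dose, with 2000 cells in 50 µL medium per well. After 48 h, supernatant was removed and CellTiter-Glo luminescence was read. Viability was expressed as percent of the on-plate DMSO vehicle control, analysed in Genedata Screener.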
# [2] = test system: MARIMO
# Summary of the method: as §1
# [3] = test system: MOLM14
# Summary of the method: as §1
# [4] = test system: OCI-AML2
# Summary of the method: as §1
Compound,cell viability ([1]; SRSF2 genotype: SRSF2 P95H/wt),cell viability ([1]; SRSF2 genotype: SRSF2 wt/wt) [%],cell viability ([2]; SRSF2 genotype: SRSF2 P95H/wt) [%],cell viability ([2]; SRSF2 genotype: SRSF2 wt/wt) [%],cell viability ([3]; SRSF2 genotype: SRSF2 P95H/wt) [%],cell viability ([3]; SRSF2 genotype: SRSF2 wt/wt) [%],cell viability ([4]; SRSF2 genotype: P95H/wt) [%],cell viability ([4]; SRSF2 genotype: wt/wt) [%]
CC(C)=C[C@H]1C[C@](C)(O)[C@@H]2[C@H]3CC[C@@H]4[C@@]5(C)CC[C@H](O[C@@H]6OC[C@H](O)[C@H](O[C@@H]7O[C@H](CO)[C@@H](O)[C@H](O)[C@H]7O[C@@H]7OC[C@@H](O)[C@H](O)[C@H]7O)[C@H]6O[C@@H]6O[C@@H](C)[C@H](O)[C@@H](O)[C@H]6O)C(C)(C)[C@@H]5CC[C@@]4(C)[C@@]34CO[C@@]2(C4)O1 [Jujuboside B],117% and 106%,102,108,113,107,106,97.2,108
CCC(CC)(NC(=O)C(C)C)C(=O)N[C@@H](CCCN=C(N)N)C(=O)NC1(C(=O)NC(c2ccc(F)cc2)c2ccc(F)cc2)CCCC1,98.6% and 103%,106,93.8,98.3,93.4,99.3,97.9,108
COc1cc2c(Oc3ccc4[nH]c(C)cc4c3F)ncnc2cc1OCCCN1CCCC1 [Cediranib (AZD2171)],4.41% and 2.97%,11.7,55.1,48.3,2.27,1.47,9.24,21.7
CC12CCC(CC1)C(C)(C)O2 [Eucalyptol],104% and 102%,104,101,101,104,101,102,103
CO/N=C(\C(=O)N[C@@H]1C(=O)N2C(C(=O)OCOC(=O)C(C)(C)C)=C(/C=C\c3scnc3C)CS[C@H]12)c1csc(N)n1 [Cefditoren pivoxil],103% and 99.7%,101,104,111,94.5,103,102,111
"CN(C)CCOc1ccc(/C(=C(/CCCl)c2ccccc2)c2ccccc2)cc1 [Toremifene Citrate (Fareston, Acapodene)]",64.7% and 56.1%,71.9,53.7,65.5,56,55.7,60,51.7
O=c1[nH]nc2c3c(cccc13)N=C(CN1Cc3ccccc3C1)N2,69.4% and 77.8%,66.3,93,108,74.5,65.6,69.7,86.2
CCOC(=O)c1ccc(O)c(OC)c1 [Ethyl Vanillate],97.5% and 92.9%,100,105,108,94.1,104,103,91.1
CC(C)c1nc(N(C)S(C)(=O)=O)nc(-c2ccc(F)cc2)c1/C=C/[C@@H](O)C[C@@H](O)CC(=O)O [Rosuvastatin Calcium],103% and 107%,101,94.8,96.5,112,105,105,102
COc1ccc(Oc2cc(C)c(-c3csc(NC(=O)c4ccncc4)n3)c(C)c2)cc1,43.7% and 37.3%,36.9,37.8,37.6,42.4,25.9,47.8,32.2
"Cc1cc(Nc2cc(N3CCN(C)CC3)nc(Sc3ccc(NC(=O)C4CC4)cc3)n2)n[nH]1 [VX-680 (MK-0457, Tozasertib)]",16.4% and 18.7%,14.8,53.6,38,6.03,9.53,14.4,19.3
O=C(NC(Cc1cc(=O)[nH]c2ccccc12)C(=O)O)c1ccc(Cl)cc1 (centres undefined) [Rebamipide],99.4% and 101%,96.4,96.9,100,104,101,94.8,102
CCN(CC)C(=O)C1(c2ccccc2)CC1CN (centres undefined) [Milnacipran HCl],96.3% and 102%,96.8,99.6,106,102,105,106,108
C=CC(=O)N1CCN(CCCn2c(=O)c(-c3c(Cl)c(OC)cc(OC)c3Cl)cc3cnc(NC)nc32)CC1,85.1% and 88.1%,86.8,63.3,72.7,85.3,88.1,65.2,69.4
Cc1ccc(Cl)cc1N(CC(=O)Nc1c(F)cccc1F)S(C)(=O)=O,104% and 111%,116,99.5,106,102,105,110,124
CC(C)c1cc(C(=O)N2Cc3ccc(CN4CCN(C)CC4)cc3C2)c(O)cc1O,21.1% and 29.8%,24,28,26.9,3.31,4.31,18.1,22.8
CN1CCCC(n2nc(Cc3ccc(Cl)cc3)c3ccccc3c2=O)CC1 (centres undefined) [Azelastine hydrochloride (Astelin)],87% and 91%,92.6,88.1,90.3,78.9,88.6,75.9,72.6

Compound,cell viability ([1]; SRSF2 genotype: SRSF2 P95H/wt),cell viability ([1]; SRSF2 genotype: SRSF2 wt/wt) [%],cell viability ([2]; SRSF2 genotype: SRSF2 P95H/wt) [%],cell viability ([2]; SRSF2 genotype: SRSF2 wt/wt) [%],cell viability ([3]; SRSF2 genotype: SRSF2 P95H/wt) [%],cell viability ([3]; SRSF2 genotype: SRSF2 wt/wt) [%],cell viability ([4]; SRSF2 genotype: P95H/wt) [%],cell viability ([4]; SRSF2 genotype: wt/wt) [%]
O=C(O)C=CCCCCCCCO [Royal jelly acid],103% and 104%,102,104,105,98.5,102,110,112
CN(C)C(=S)NN=C(c1ccccn1)c1ccccn1,30% and 40.3%,30.9,11.5,20.1,1.77,0.87,10.9,10.6
Cc1ccc(Nc2nccc(N(C)c3ccc4c(C)n(C)nc4c3)n2)cc1S(N)(=O)=O [Pazopanib HCl],49.1% and 57.7%,51,54.5,46.3,36.4,39.8,28.3,33.9
CC1=C(C(=O)Nc2ccc3[nH]ncc3c2)C(c2ccc(F)cc2)NC(=O)N1 (centres undefined),101% and 97.9%,110,102,99.9,38.5,91.7,33.7,51.5
CCc1c2c(nc3ccc(OC(=O)N4CCC(N5CCCCC5)CC4)cc13)-c1cc3c(c(=O)n1C2)COC(=O)[C@]3(O)CC [Irinotecan HCl Trihydrate (Campto)],59.7% and 76.8%,63.1,6.18,6.47,15.1,4.24,3.79,2.87
CC(=O)OC1C[C@H](C)CCC1C(C)C (stereo partly drawn) [(1R)-(-)-Menthyl acetate],98% and 101%,101,92.4,97.6,98.5,106,104,114
Cc1c(CN2CCC(Nc3ncnc4sc(CC(F)(F)F)cc34)CC2)ccc2[nH]c(C#N)cc12,3.04% and 4.05%,17.5,42.9,41.7,4.02,3.33,0.4,9.25
C/C=C(/C)C(=O)O[C@H]1c2cc(OC)c(OC)c(OC)c2-c2c(cc3c(c2OC)OCO3)C[C@H](C)[C@]1(C)O [Schisantherin B],98.1% and 96.8%,93.7,93,94.1,82.8,92.6,97.1,97
COc1cc2c(cc1O)C[C@H]1c3cc(O)c(OC)cc3CC[N+]1(C)C2 (some centres undefined) [Phellodendrine chloride],92.6% and 101%,98.5,100,95.6,103,95.9,96.7,102
Cc1ccc(S(=O)(=O)Nc2cc(-c3ccc(C#N)s3)ccc2C)cc1,12.9% and 36.3%,33.5,7.34,8.88,1.58,1.53,2.78,5.12
CCC(C)CC(C)CCCCCCCCC(=O)NC1CC(O)C(O)NC(=O)C2C(O)CCN2C(=O)C(C(O)CC(N)=O)NC(=O)C(C(O)C(O)c2ccc(O)cc2)NC(=O)C2CC(O)CN2C(=O)C(C(C)O)NC1=O (centres undefined) [Pneumocandin B0],96.7% and 91.6%,90,97,95.1,93.5,98.7,95.7,91.8
Cc1nc2ccc(-n3ncc(C(=O)c4cc5ccccc5[nH]4)c3N)cc2[nH]1,73.6% and 86.9%,76.5,90.6,103,41.2,47.5,42.6,43.7
O=C(O)C(=O)O [Oxalic acid],99% and 94.9%,90,95.8,94.5,95.2,94.3,99.2,99.6
CCCCc1ccc(O)cc1O [4-Butylresorcinol],99.6% and 85.8%,91.2,90.6,102,86.5,93.8,85.7,88.9
COc1cc2nccc(Oc3ccc(NC(=O)C4(C(=O)Nc5ccc(F)cc5)CC4)cc3)c2cc1OC,9.94% and 12.3%,20.6,69.1,66.8,5.29,5.9,19.2,28
OCc1ccc(O)cc1 [4-Hydroxybenzyl alcohol],108% and 106%,111,98,112,108,109,111,95.3
